Compounds with a hit are over-represented: about 2.4% of the library has one in this group of screens.
ASK1 primary: inhibitors of human ASK1 kinase. AID 1159602. Q99683. AlphaScreen MKK6 phosphorylation by ASK1, luminescence. 22,000 tested, 0.99% active. inhibition, % at 7.44 µM; in the data active = inhibition above about 35%;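 also: 0% = median of compound wells and 100% = no enzyme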
ULK1 primary: inhibitors of human ULK1 kinase; AlphaScreen Atg13 phosphorylation by ULK1, luminescence; inhibition, % at 5.96 µM; 30,000 tested, 1.9% active; AID 1259251; in the data active = inhibition above about 43%;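 also: 0% = median of compound wells and 100% = no enzyme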
Target sequence (O75385 whole entry, looked up): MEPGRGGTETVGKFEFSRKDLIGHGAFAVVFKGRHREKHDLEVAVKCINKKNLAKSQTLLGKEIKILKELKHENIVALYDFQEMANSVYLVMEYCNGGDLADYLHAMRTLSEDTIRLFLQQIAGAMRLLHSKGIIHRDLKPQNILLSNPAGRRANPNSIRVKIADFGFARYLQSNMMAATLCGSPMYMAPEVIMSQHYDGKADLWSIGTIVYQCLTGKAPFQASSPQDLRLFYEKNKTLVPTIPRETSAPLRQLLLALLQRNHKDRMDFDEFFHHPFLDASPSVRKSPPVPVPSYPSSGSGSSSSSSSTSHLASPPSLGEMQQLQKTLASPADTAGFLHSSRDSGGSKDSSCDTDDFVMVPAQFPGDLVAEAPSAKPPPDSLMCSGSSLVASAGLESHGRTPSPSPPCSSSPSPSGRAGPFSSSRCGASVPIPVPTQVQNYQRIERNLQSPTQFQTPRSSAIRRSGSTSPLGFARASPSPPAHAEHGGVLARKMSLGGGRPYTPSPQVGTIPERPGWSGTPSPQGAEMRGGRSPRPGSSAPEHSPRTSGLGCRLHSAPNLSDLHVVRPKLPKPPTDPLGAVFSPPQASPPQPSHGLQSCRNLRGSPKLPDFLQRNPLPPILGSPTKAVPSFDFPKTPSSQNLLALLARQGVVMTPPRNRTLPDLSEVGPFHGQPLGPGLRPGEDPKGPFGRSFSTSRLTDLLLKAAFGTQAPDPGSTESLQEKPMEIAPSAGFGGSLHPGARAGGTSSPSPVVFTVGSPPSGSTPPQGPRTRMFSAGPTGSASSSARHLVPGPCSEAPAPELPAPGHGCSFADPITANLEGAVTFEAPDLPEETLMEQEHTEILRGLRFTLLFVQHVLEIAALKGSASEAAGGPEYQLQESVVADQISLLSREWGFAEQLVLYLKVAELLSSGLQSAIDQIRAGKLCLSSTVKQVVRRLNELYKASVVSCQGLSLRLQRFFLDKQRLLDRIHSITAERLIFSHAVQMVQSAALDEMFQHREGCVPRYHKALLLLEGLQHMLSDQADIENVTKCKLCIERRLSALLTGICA
AlphaScreen intf: interferes with AlphaScreen TruHits signal in ASK1 counter-screen | shares compounds with ASK1 primary | AlphaScreen TruHits beads, signal interference counterscreen | IC50, µM | 220 tested, 20% active | AID 1159604;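 active = IC50 of 10 µM or lower in the counterscreen; inactive = IC50 above 10 µM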;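 also: loss of AlphaScreen light from TruHits beads alone with no ASK1 enzyme present; potency of signal reduction so a low IC50 flags an assay artifact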
Numbers without * were called inactive; i = inactive; . = not tested or not shown.

SMILES	ASK1 primary	ULK1 primary	AlphaScreen intf
Cc1cc(Nc2ccc(N3CCOCC3)cc2)nc(-c2ccc(N3CCOCC3)nc2)n1	13	8	.
Oc1ccc(Cl)c2cccnc12	.	11	.
c1ccc2c(c1)cnn2-c1ccnc(Nc2ccc(N3CCOCC3)cc2)c1	23	4	.
Fc1ccc(-c2c(-c3ccnc(Nc4ccc(N5CCOCC5)cc4)c3)noc2NCc2ccccc2)cc1	37*	10	>19
Cc1cnc(NCCCN2CCCC2=O)nc1NCCN1CCOCC1	0	7	.
CC(C)n1cnc2c(NC3CCN(Cc4ccccc4)CC3)nc(Nc3cccc(N(C)C)c3)nc21	36*	18	i
c1cncc(CNc2nc(Nc3ccncn3)nc3c2ncn3C2CCCCC2)c1	14	23	.
Cc1cnc(Nc2ccc(-n3ccnc3)cc2)nc1NCCOc1ccccc1	11	34	.
O=C1CCCN1CCn1cnc2c(NCCOc3ccccc3)nc(NCCN3CCOCC3)nc21	0	-3	.
FC(F)(F)c1ccc(Cn2cnc3c(Nc4ccc(N5CCOCC5)cc4)nc(NC4CCN(Cc5ccccc5)CC4)nc32)cc1	37*	-5	i
CCNc1nc(NCCc2ccc(O)cc2)c2[nH]cnc2n1	13	-5	.
Cc1cnc(N2CCCC2CO)nc1NC1CCN(Cc2ccccc2)CC1 (stereo unspecified)	-19	3	.
Cc1cnc(Nc2cnccn2)nc1NCc1ccccc1	8	8	.
COc1cc2nc(NCc3ccc4c(c3)OCO4)nc(Nc3ccc(N4CCOCC4)cc3)c2cc1OC	51*	0	6.3*
CC(C)N(CCNc1nc(N2CCC(N3CCOCC3)CC2)nc2c1ncn2-c1ccccc1)C(C)C	2	-1	.
c1ccc(OCCNc2nc(Nc3ccc(N4CCOCC4)cc3)nc3c2ncn3C2CCCCC2)cc1	48*	17	7*
Cc1cnc(Nc2ccc(-n3ccnc3)cc2)nc1NCCc1ccc(O)cc1	-12	29	.
FC(F)(F)c1ccc(Cn2cnc3c(Nc4ccc5c(c4)OCO5)nc(NC4CCN(Cc5ccccc5)CC4)nc32)cc1	46*	15	>20
CCc1c[nH]c2ncnc(-c3ccc(NC(=O)Nc4cccc(C(=O)NC(C)C)c4)cc3)c12	18	16	.
CCN(CC)c1nc(NCCOc2ccccc2)nc(Nc2ccc(C(F)(F)F)cc2)n1	4	0	.
CC(=O)c1cccc(-c2nccc(NCc3cccnc3)n2)c1	0	7	.
O=C(NCc1cccc(C(F)(F)F)c1)c1cccc(Nc2ccncc2)c1	-11	6	.
Cc1cnc(Nc2ncccn2)nc1NC1CC1	-22	16	.
Fc1ccc(Nc2nccc(-c3cncc(N4CCOCC4)c3)n2)cc1	22	17	.
Cc1cc(NCCN(C(C)C)C(C)C)nc(Nc2cccc(N(C)C)c2)n1	-7	7	.
SMILES	ASK1 primary	ULK1 primary	AlphaScreen intf
N#Cc1cc(-c2ccnc(Nc3ccc(N4CCC(O)CC4)cc3)n2)cc(N2CCOCC2)c1	32	-62	.
CCNc1nc(Nc2cc(OC)c(OC)c(OC)c2)c2[nH]cnc2n1	8	13	.
CCCNc1nc(Nc2ccc(N3CCOCC3)cc2)nc2cc(OC)c(OC)cc12	30	9	.
Cc1nnc(NCc2nc3ccccc3[nH]2)c2ccccc12	.	4	.
c1ccc(CN2CCC(Nc3nc(Nc4ccc(N5CCOCC5)cc4)nc4c3ncn4C3CCCCC3)CC2)cc1	50*	13	8.1*
Cn1cc(-c2ccc3cnc(Nc4ccc(-n5cnc(N6CCOCC6)n5)cc4)nc3c2-c2ccccc2)cn1	-17	-78	.
c1ccc(CN2CCC(Nc3ccnc(Nc4ccc(N5CCOCC5)cc4)n3)CC2)cc1	50*	16	i
COC(=O)C1(NC(=O)c2ccccc2Oc2nc(OC)cc(OC)n2)CCCC1	.	8	.
CNC(=O)c1ccccc1Nc1cc(NC(=O)Cc2ccc(OC)cc2)ncc1C#N	-8	18	.
c1ccc(-n2cnc3c(Nc4ccc(N5CCOCC5)cc4)nc(Nc4ccc(-n5ccnc5)cc4)nc32)cc1	-5	17	.
c1cc(-n2cnc3c(Nc4ccc5c(c4)OCO5)nc(NCCN4CCOCC4)nc32)cs1	26	25	.
c1ccc2c(c1)CCN(c1nccc(Nc3ccc(N4CCOCC4)cc3)n1)C2	50*	7	i
Cc1cc(NCCc2ccc(O)cc2)nc(N2CCN(Cc3ccc4c(c3)OCO4)CC2)n1	37*	8	>18
c1ccc(OCCNc2nc(Nc3ccncc3)nc3c2ncn3C2CCCCC2)cc1	-2	5	.
COc1cc2nc(Nc3cccc(N(C)C)c3)nc(Nc3ccc(N4CCOCC4)cc3)c2cc1OC	56*	-4	6.4*
COc1ccc(Nc2nc(NCCc3ccccn3)c3cc(OC)c(OC)cc3n2)cc1	-3	-8	.
COc1cc(Nc2nc(-c3c(C)noc3C)nc3c2ncn3Cc2ccc(C(F)(F)F)cc2)cc(OC)c1OC	37*	-46	>27
Cc1ncn(-c2ccc(Nc3ncc4cccc(-c5cnn(C)c5)c4n3)cc2)n1	-8	25	.
N#Cc1ccc(C[C@H](N)c2nc3ccc(-c4ccncc4)cc3[nH]2)cc1	6	-7	.
COc1cc2nc(NC3CCN(Cc4ccccc4)CC3)nc(Nc3ccc(N4CCOCC4)cc3)c2cc1OC	39*	14	8.3*
Fc1cc(-c2ccnc(Nc3ccc(N4CCOCC4)cc3)n2)cc(N2CCN(C3CC3)CC2)c1	40*	56*	>19
Cc1cc(NCCc2ccc(O)cc2)nc(Nc2cccc(N(C)C)c2)n1	55*	-3	9*
c1cc(-n2cnc(N3CCOCC3)n2)ccc1Nc1ncc2ccc(-c3cn[nH]n3)cc2n1	49*	59*	>19
COc1cc2nc(Nc3cc(OC)c(OC)c(OC)c3)nc(Nc3ccc(N4CCOCC4)cc3)c2cc1OC	48*	-20	7.2*
FC(F)(F)c1ccc(Cn2cnc3c(NCc4cccc(C(F)(F)F)c4)nc(Nc4ccc5ncccc5c4)nc32)cc1	40*	0	>20
SMILES	ASK1 primary	ULK1 primary	AlphaScreen intf
O=C(/C=C/c1ccco1)Nc1ccncc1	.	-5	.
CC(C)n1cnc2c(Nc3ccc(N4CCOCC4)cc3)nc(N3CCN(c4ccccn4)CC3)nc21	36*	35	i
NC(=O)C1CCN(c2ccc(Nc3nccc4ccccc34)nn2)CC1	-3	3	.
CCN(CC)C(=O)C1CCCN(c2cccc(C(=O)NC3CCN(Cc4ccccc4)CC3)c2)C1 (stereo unspecified)	-2	-2	.
CC(C)N(CCNC(=O)c1cnc(Nc2ccc3ncccc3c2)s1)C(C)C	-16	3	.
CC(C)N(CCNC(=O)c1ccc(-c2csc3ccccc23)s1)C(C)C	-2	-28	.
c1ccc(Nc2nc(Nc3ccc4ncccc4c3)nc3nc[nH]c23)cc1	-29	24	.
c1ccc(Nc2cc(-c3ccnc(Nc4ccccc4)c3)ccn2)cc1	1	-10	.
COc1cc2nc(Nc3ccc(N4CCOCC4)cc3)nc(NCc3ccccc3)c2cc1OC	41*	-7	i
CC(C)N(CCNC(=O)c1csc(Br)n1)C(C)C	-7	-1	.

Bioassay records from PubChem BioAssay.
